Of roughly 7,900 targets only a part is listed; those with a hit were picked by preference. About 0.6% of all pairs of compound and target were hits. Values without a mark were called inactive.

Common to all, as to test: log2 fold change, soluble protein after heating vs DMSO (PISA); higher = thermal stabilisation; K562 cells, 10 uM, 30 min; active = over 0.2 and 3.5 SD of the protein, either way, in both replicates (recomputed)
Compound in assay [1]: C#Cc1cccc(Nc2ncnc3cc(OCCOC)c(OCCOC)cc23)c1 [erlotinib]
A digest of the protocol:
(§1)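 K562 cells at 2×10^6 cells/mL were given 10 μM compound for 30 min. Aliquots then went through 3 min of heating across 48°C-58°C, were pooled, and were extracted in PBS with 0.5% NP-40 at 4°C, and the supernatant after 21,000xg for 90 min was quantified by TMTpro 16plex LC-MS/MS with channel sums equalised. Thermal stability relative to control samples, from duplicates, is given as log2 fold change.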

Compound in assay [2]: C/C(=N\NC(=O)C1=CC(=CC=C1)S(=O)(=O)N2CCOCC2)/C3=C(C=CC(=C3)Cl)O
An outline of the steps:
as §1

Compound in assay [3]: C1=CC(=C(C=C1Cl)C2=NC3=NC=CN=C3C(=N2)NC4=CC=NC=C4)F
An outline of the steps: as §1

Compound in assay [4]: C1=CC(=CC=C1C2=NC3=C(N2)C=C(C=C3)C(=O)N)OC4=CC=C(C=C4)Cl
A digest of the protocol: as §1

Compound in assay [5]: C1=CC2=C(C=CC(=C2)/C=C\3/C(=O)NC(=NCC4=CC=CS4)S3)N=C1
An outline of the steps: as §1

Compound in assay [6]: C1=CC2=NC=CN=C2C=C1/C=C/3\C(=O)NC(=O)S3
An outline of the steps: as §1

Compound in assay [7]: C1=CC=C(C=C1)C2=NC(=C(N2)C3=CC=NC=C3)C4=CC(=C(C=C4)Cl)O
An outline of the steps: as §1

Compound in assay [8]: C1=CC=C2C(=C1)C3=NNC4=CC=CC(=C43)C2=O
A digest of the protocol: as §1

Compound in assay [9]: C1COCCN1CCN2C3=CC=CC=C3N=C2NC(=O)C4=CC(=CC=C4)[N+](=O)[O-] [IRAK-1-4 Inhibitor I]
A digest of the protocol:
as §1

Compound in assay [10]: C=CC(=O)N1CCC[C@@H](n2nc(-c3ccc(Oc4ccccc4)cc3)c3c(N)ncnc32)C1 [ibrutinib]
A digest of the protocol: as §1

Compound in assay [11]: CC(=O)c1cnc2ccc(-c3cc(Cl)c(O)c(Cl)c3)nc2c1N[C@H]1CC[C@H](CN(C)C)CC1
A digest of the protocol: as §1

Compound in assay [12]: CC(C)(C)Cn1c(N)nc2ccc(-c3[nH]c(C(C)(C)C)nc3-c3ccc(F)cc3)nc21 [ralimetinib]
An outline of the steps:
as §1

Compound in assay [13]: CC(C)(O)CC(=O)NCCn1ccc2ncnc(Nc3ccc(Oc4cccc(C(F)(F)F)c4)c(Cl)c3)c21
An outline of the steps: as §1

Compound in assay [14]: CC(C)C1=C2N=C(C=C(N2N=C1)NCC3=CC=CC=C3)NCCCCCCN
A digest of the protocol: as §1

Compound in assay [15]: CC(C)C[C@@H](C=O)NC(=O)[C@H](CC(C)C)NC(=O)[C@H](CC(C)C)NC(=O)OCc1ccccc1
An outline of the steps:
as §1

Compound in assay [16]: CC(C)N(C[C@H]1O[C@@H](n2cnc3c(N)ncnc32)[C@H](O)[C@@H]1O)[C@H]1C[C@@H](CCc2nc3cc(C(C)(C)C)ccc3[nH]2)C1 [pinometostat]
An outline of the steps: as §1

Compound in assay [17]: CC1=C(C(CC(=O)N1)C2=CC=C(C=C2)C(F)(F)F)C(=O)NC3=C(C=C4C(=C3)C=NN4)F
An outline of the steps:
as §1

Compound in assay [18]: C1CCN(C1)C(=O)NC2=CC=CC(=C2)NC3=NC=C(C(=N3)NCCC4=CN=CN4)Br
A digest of the protocol:
as §1

Compound in assay [19]: C1CN(CCC1(CC2=CC=C(C=C2)Cl)N)C3=NC=NC4=C3C=CN4
A digest of the protocol:
as §1

Compound in assay [20]: CC1=C(C2=C(C=C1)C(=O)C3=CC=CC=C3N2CCCN)C
A digest of the protocol:
as §1

UniProt P24311, sequence (P24311 whole entry, looked up): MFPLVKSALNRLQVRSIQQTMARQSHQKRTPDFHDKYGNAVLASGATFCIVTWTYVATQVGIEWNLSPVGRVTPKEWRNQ
UniProt O95273, sequence (O95273 whole entry, looked up): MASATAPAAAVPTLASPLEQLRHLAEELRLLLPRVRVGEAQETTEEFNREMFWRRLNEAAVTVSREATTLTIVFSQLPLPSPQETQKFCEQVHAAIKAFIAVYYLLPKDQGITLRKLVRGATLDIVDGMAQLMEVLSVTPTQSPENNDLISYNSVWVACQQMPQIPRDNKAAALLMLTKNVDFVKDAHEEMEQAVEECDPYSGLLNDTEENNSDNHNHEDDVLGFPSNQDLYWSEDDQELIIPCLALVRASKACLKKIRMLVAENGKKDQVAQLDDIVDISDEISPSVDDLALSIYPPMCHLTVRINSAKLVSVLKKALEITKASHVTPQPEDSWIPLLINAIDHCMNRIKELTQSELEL
UniProt Q14677, sequence (Q14677 whole entry, looked up): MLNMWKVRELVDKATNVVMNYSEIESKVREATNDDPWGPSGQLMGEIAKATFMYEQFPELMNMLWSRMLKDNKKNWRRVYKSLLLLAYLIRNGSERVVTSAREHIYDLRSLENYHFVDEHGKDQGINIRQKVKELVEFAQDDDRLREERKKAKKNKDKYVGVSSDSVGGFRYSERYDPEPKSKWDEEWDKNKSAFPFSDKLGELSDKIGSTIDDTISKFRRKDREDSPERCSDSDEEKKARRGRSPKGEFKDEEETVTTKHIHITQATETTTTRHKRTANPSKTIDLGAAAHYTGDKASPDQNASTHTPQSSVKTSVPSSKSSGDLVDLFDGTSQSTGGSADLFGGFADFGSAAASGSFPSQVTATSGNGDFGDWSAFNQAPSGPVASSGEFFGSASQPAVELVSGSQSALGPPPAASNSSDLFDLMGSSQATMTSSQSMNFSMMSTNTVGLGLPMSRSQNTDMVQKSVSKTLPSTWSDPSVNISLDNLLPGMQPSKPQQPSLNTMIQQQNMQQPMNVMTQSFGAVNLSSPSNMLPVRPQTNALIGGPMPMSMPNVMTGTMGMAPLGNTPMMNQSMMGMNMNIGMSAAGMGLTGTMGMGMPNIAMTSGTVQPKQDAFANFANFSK
UniProt Q9UIB8, sequence (Q9UIB8 whole entry, looked up): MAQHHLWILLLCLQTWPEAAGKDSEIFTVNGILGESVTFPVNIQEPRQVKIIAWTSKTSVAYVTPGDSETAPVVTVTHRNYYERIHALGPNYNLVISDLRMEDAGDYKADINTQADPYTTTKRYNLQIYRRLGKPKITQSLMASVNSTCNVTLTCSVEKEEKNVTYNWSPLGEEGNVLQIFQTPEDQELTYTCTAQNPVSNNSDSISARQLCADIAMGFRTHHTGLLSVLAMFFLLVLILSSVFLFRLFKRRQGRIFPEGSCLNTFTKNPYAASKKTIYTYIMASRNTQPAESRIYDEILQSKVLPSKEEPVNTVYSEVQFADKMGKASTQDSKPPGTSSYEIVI
UniProt Q00535, sequence (Q00535 whole entry, looked up): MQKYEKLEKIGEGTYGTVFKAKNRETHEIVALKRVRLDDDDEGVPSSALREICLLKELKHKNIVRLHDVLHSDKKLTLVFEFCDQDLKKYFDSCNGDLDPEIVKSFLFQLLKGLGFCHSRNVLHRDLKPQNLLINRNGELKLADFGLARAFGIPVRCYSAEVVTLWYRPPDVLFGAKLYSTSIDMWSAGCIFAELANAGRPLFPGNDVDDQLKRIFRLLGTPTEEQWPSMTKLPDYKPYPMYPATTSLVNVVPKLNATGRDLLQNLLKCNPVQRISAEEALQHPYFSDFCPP
UniProt P11802, sequence (P11802 whole entry, looked up): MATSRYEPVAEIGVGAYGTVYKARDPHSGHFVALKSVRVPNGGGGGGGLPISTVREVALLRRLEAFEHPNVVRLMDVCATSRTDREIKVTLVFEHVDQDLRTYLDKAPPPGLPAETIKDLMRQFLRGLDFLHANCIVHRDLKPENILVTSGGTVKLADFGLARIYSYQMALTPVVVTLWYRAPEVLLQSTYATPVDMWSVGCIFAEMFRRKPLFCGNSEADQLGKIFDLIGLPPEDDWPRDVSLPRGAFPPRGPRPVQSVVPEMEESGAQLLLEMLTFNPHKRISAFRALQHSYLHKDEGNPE
UniProt A8MTT3, sequence (A8MTT3 whole entry, looked up): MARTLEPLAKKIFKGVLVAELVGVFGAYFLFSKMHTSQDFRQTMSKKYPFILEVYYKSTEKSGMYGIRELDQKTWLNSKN
UniProt Q9Y2V0, sequence (Q9Y2V0 whole entry, looked up): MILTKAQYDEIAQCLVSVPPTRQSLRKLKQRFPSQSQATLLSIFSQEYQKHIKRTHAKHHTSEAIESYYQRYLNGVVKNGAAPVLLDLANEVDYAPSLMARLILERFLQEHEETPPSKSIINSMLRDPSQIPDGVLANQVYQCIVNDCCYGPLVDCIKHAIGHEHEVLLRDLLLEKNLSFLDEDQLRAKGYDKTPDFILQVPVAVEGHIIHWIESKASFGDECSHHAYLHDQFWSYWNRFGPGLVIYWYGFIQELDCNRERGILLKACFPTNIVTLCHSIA
UniProt O75122, sequence (O75122 whole entry, looked up): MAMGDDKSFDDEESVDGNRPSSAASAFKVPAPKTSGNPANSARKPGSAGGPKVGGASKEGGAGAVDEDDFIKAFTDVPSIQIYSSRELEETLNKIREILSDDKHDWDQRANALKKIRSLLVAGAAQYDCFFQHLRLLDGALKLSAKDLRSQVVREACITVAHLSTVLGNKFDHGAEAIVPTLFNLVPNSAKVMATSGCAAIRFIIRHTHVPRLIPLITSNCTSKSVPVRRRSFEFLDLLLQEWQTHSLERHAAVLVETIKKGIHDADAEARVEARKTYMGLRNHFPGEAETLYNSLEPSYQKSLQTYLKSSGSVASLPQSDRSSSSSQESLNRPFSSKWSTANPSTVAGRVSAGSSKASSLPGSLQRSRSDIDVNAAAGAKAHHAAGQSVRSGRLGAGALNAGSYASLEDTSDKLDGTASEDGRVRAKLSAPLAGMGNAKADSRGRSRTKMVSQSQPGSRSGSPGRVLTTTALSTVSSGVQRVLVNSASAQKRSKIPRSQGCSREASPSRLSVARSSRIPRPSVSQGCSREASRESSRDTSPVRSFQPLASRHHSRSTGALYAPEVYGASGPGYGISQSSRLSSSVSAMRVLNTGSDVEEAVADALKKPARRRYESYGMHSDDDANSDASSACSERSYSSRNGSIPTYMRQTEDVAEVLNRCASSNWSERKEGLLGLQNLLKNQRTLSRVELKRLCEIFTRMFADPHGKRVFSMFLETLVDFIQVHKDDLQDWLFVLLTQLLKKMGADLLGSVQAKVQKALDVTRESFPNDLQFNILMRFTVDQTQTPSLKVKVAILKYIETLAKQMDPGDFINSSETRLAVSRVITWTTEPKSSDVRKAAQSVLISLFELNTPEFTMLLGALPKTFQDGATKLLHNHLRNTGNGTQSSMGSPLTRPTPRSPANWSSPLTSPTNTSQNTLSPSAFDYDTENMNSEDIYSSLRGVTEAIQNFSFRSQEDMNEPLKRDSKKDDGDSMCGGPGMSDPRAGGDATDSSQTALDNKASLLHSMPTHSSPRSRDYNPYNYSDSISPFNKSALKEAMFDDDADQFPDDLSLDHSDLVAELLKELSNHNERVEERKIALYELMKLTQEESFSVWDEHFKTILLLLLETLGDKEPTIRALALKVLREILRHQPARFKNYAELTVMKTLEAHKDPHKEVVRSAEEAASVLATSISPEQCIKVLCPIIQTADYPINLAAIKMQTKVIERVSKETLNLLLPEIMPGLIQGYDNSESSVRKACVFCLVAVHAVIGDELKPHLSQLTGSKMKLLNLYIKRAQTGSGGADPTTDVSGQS

With CDK4 (UniProt P11802), the log2 fold change in assay [1] was 0.075; in assay [2], -0.244; in [3], -0.008; in [4], -0.086; in assay [5], 0.329; in assay [6], 0.11. Besides, the log2 fold change in [7] was -0.067; in [8], 0.032; in assay [9] it was 0.001; in assay [10], -0.004; in [11], 0.685 (active); in assay [12], 0.054. In addition, the log2 fold change is -0.098 in [13]; -0.333 in assay [14]; 0.105 in assay [15]; 0.081 in assay [16]; -0.069 in assay [17].

CEBPZOS (UniProt A8MTT3): the log2 fold change is -0.017 in [1]; 0.084 in [2]; 0.015 in assay [4]; 0.039 in [5]; 0.074 in [6]; 0.03 in assay [7]. Besides, the log2 fold change in assay [8] is 0.057; in [18] it was 0.05; in assay [19], -0.03; in assay [9], -0.034; in assay [10], -0.095; in [11] it was 0.003. The log2 fold change in assay [12] is -0.076; in assay [14], 0.018; in assay [15] it was -0.059; in [16], -0.026; in assay [17], 0.02; in assay [20], 0.

On to COX7B (UniProt P24311), for which the log2 fold change is -0.022 in assay [1]; 0.058 in assay [2]; 0.109 in assay [3]; 0.006 in assay [4]; -0.081 in assay [5]; 0.057 in assay [6]. Also, the log2 fold change in [8] is -0.009; in assay [18], 0.085; in assay [19], 0.016; in [9], 0.045; in [10] it was 0.074; in [11], 0.034. In addition, the log2 fold change in assay [13] was -0.011; in [14], 0.112; in [16] it was -0.139; in assay [17], -0.011; in assay [20], 0.266.

In the case of CDK5 (UniProt Q00535), the log2 fold change in [1] was -0.02; in assay [2] it was -0.009; in [3] it was 0.041; in assay [4], -0.008; in assay [5], -0.014; in assay [6] it was 0.052. Also, the log2 fold change in assay [7] was -0.02; in assay [18], 0.017; in assay [19], 0.038; in assay [9], 0.008; in [10] it was -0.009; in assay [11], 0.038. Also, the log2 fold change in assay [12] is 0.032; in [13] it was -0.07; in [14], -0.021; in assay [15], 0.043; in assay [16] it was 0.024; in assay [17], 0.038. Moreover, the log2 fold change in assay [20] is 0.028.

With CD84 (UniProt Q9UIB8), the log2 fold change is 0.131 in assay [1]; 0.052 in assay [2]; -0.027 in assay [3]; 0.099 in assay [4]; 0.01 in assay [5]; 0.033 in [8]. Further, the log2 fold change in assay [18] was -0.032; in assay [19], 0.111; in assay [11] it was -0.166; in assay [13], 0.068; in assay [14] it was 0.024; in assay [20], 0.233.

For CLASP2 (UniProt O75122), the log2 fold change in assay [1] was 0.089; in assay [2], -0.078; in assay [4], 0.082; in [5], -0.211; in assay [6], 0.133; in assay [7] it was 0.286. For the same target, the log2 fold change was -0.106 in assay [8]; 0.027 in [9]; -0.852 in assay [11]; -0.067 in assay [12]; 0.086 in assay [14]; 0.161 in assay [15]. Further, the log2 fold change in assay [16] is 0.057; in assay [17], 0.116.

Regarding CLINT1 isoform 3 (UniProt Q14677), the log2 fold change was 0.016 in [1]; -0.134 in assay [2]; -0.097 in [3]; -0.036 in assay [4]; 0.026 in assay [5]; 0.05 in assay [6]. Moreover, the log2 fold change in assay [7] was -0.03; in assay [8], -0.042; in assay [18], -0.044; in [19] it was 0.042; in assay [11], 0.135; in assay [12], 0.139. Further, the log2 fold change in [13] was 0.102; in [14], 0.103; in [15] it was 0.04; in assay [16], 0.047; in [17] it was -0.002; in assay [20], 0.022.

As to CCNDBP1 (UniProt O95273), the log2 fold change in [1] is 0.009; in assay [2], 0.191; in [4], 0.105; in assay [5] it was -0.011; in assay [6], 0.034; in [7], 0.076. Moreover, the log2 fold change in assay [8] is -0.122; in assay [18], -0.086; in assay [19] it was -0.068; in [10] it was -0.184; in assay [11] it was 0.071; in [12], 0.168. Also, the log2 fold change was -0.077 in assay [14], -0.027 in assay [15], 0.166 in assay [17] and -0.166 in [20].

Regarding C15orf41 (UniProt Q9Y2V0), the log2 fold change in [1] was 0.02; in assay [2], 0.017; in assay [3], 0.002; in assay [4], -0.033; in [5], -0.018; in assay [7] it was 0.001. The log2 fold change in assay [8] was -0.098; in [18], 0.115; in assay [19] it was 0.075; in assay [9], 0.105; in assay [11], 0.062; in assay [12], 0.004. Also, the log2 fold change in assay [13] is -0.103; in [14] it was -0.17; in assay [15], 0.11; in [16], 0.027; in assay [20] it was -0.117.

These data come from the supplement of paper PMC10849652.
